In all, about 320,000 compounds went through this assay and about 2,100 (0.66%) were called active. About 53% were inconclusive and are not listed. Calls come from the whole dose curve; as a rule, active = well fitted inhibition curve with a large enough effect in the signal ratio, with a control signal flat (not every such curve was filed as active); inconclusive = small, poorly fitted or top-dose-only effect, or effect the other way, or a change in a side signal; inactive = flat fitted curve, though single readings scatter; the % refers to the signal ratio. The list comes from a sample in which actives are over-represented; it also holds similar structures and randomly drawn compounds.
Assay: qHTS Assay for Lipid Storage Modulators in Drosophila S3 Cells;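 for cell number change: cells counted by Cell Tracker Red CMTPX staining in the red channel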; for lipid storage change, negative = inhibition: % is set by controls: 0 for no effect and ±100 for the full control effect
Settings: BODIPY lipid droplet fluorescence, 18-24 h, cells fed with added oleic acid; cell number change: measured here: cell count max response; series mostly up to 46.1 µM; lipid storage change, negative = inhibition: at the top concentration
Summary of the method: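 Drosophila S3 cells got compounds at several concentrations plus oleic acid (400 uM solution). Laser-scanning cytometry with 488 nm excitation read lipid droplets at 500-530 nm and cells at 575-640 nm. Percent activity was relative to 20 uM Triacsin C.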
In the case of `CCOC(=O)c1sc2nc(CSc3nc4ccccc4n3CC)[nH]c(=O)c2c1C`, the “lipid storage change, negative = inhibition” value is reported as 1% (inactive) and the cell number change is reported as -16.4%. In the case of `CCC(C)(C)NC(=O)CN(Cc1ccc2c(c1)OCO2)C(=O)CCC(=O)Nc1ccccn1`, the “lipid storage change, negative = inhibition” value is reported as -29.1% (inactive). For `COc1ccc(CCNC(=O)CN2C(=O)c3ccccc3S2(=O)=O)cc1OC`, the Potency was 23.1 µM (active) and the cell number change was -27.6%. For `NC(=O)N/N=C/CCc1ccccc1`, the “lipid storage change, negative = inhibition” value was 1.59% (inactive) and the cell number change was 7.84%. For `COc1ccccc1OCC(=O)Nc1ccccc1C(=O)N1CCCCC1`, the “lipid storage change, negative = inhibition” value was -14.5% (inactive). For `CCCN(C(=O)COC(=O)CCOc1ccccc1)c1c(N)n(Cc2ccccc2)c(=O)[nH]c1=O`, the Potency was 14.6 µM (active) and the cell number change was -10.8%. With `COc1ccccc1CNC(=O)c1oc2ccc(S(=O)(=O)N3CCOCC3)cc2c1C` the Potency was 29.1 µM (active) and the cell number change was -8.7%. With `COc1ccc(NC(=O)c2ccc(NCCCN3CCOCC3)c([N+](=O)[O-])c2)cc1` the “lipid storage change, negative = inhibition” value was 9.93% (inactive) and the cell number change was 0.55%. In the case of `CC(C)Nc1ccc(C(CC(N)=O)NC(=O)Cc2ccc(Cl)cc2)cc1[N+](=O)[O-]` (stereo not drawn), the “lipid storage change, negative = inhibition” value is reported as -6.83% (inactive). With `CCCC(=O)NC(=S)Nc1ccc(C(C)=O)cc1` the “lipid storage change, negative = inhibition” value was -28.1% (inactive) and the cell number change was -4.91%. For `N#Cc1ccccc1COC(=O)c1cc(=O)c2ccccc2o1`, the “lipid storage change, negative = inhibition” value was -3.23% (inactive) and the cell number change was 7.26%. With `O=C1NCCN1C(=O)c1cccc(Cl)c1` the “lipid storage change, negative = inhibition” value was -0.38% (inactive) and the cell number change was 4.49%. In the case of `COc1ccc(Br)cc1CN(C)C(=O)Cc1ccc(OC)c(S(=O)(=O)N2CCOCC2)c1`, the Potency is reported as 10.3 µM (active) and the cell number change is reported as 30.1%. In the case of `S=C1NCCOCCOCCOCCN1`, the “lipid storage change, negative = inhibition” value is reported as -10.2% (inactive) and the cell number change is reported as -10.7%. With `Cc1ccc(S(=O)(=O)NCCC(=O)NCCCSc2ccccc2)cc1` the Potency was 16.4 µM (active) and the cell number change was -14.6%. With `O=C(Nc1nc(-c2cccs2)cs1)C1=COCCO1` the “lipid storage change, negative = inhibition” value was 6.6% (inactive) and the cell number change was -0.427%. With `CCCCN(C(=O)C1CCCC1)c1c(N)n(CCC)c(=O)[nH]c1=O` the “lipid storage change, negative = inhibition” value was -1.72% (inactive) and the cell number change was 10.4%. In the case of `CCOC(=O)c1c(-c2ccccc2)csc1NC(=O)C1CCCO1` (stereo not drawn), the “lipid storage change, negative = inhibition” value is reported as -8.83% (inactive) and the cell number change is reported as -4.26%. In the case of `O=S(=O)(c1ccccc1)c1nnn2c1nc(NC1CCN(Cc3ccccc3)CC1)c1cc(Cl)ccc12`, the Potency is reported as 18.4 µM (active) and the cell number change is reported as -5.44%. With `Cc1cccc(N2CCN(C(=O)COc3ccc4c(c3)CCC4)CC2)c1C` the “lipid storage change, negative = inhibition” value was 0.152% (inactive) and the cell number change was 1.12%. In the case of `COc1ccccc1NC(=O)c1c([N+](=O)[O-])c(C(C)(C)C)nn1C`, the “lipid storage change, negative = inhibition” value is reported as 4.27% (inactive) and the cell number change is reported as 11.1%. For `O=C(CCN1C(=O)NC2(CCCC2)C1=O)Nc1cccc(S(=O)(=O)N2CCOCC2)c1`, the “outcome” value was “inactive” and the cell number change was 2.63%. With `CC(=O)N(C)c1nc(N)n(-c2ccccc2)n1` the “lipid storage change, negative = inhibition” value was 1.59% (inactive) and the cell number change was 17.4%. In the case of `CC(C)(C)n1nc2c(c1NC(=O)c1ccco1)CS(=O)C2` (stereo not drawn), the Potency is reported as 29.1 µM (active) and the cell number change is reported as -3.33%. With `Cc1cc(C)nc(SCC(=O)c2ccc([N+](=O)[O-])cc2)n1` the “outcome” value was “inactive”. In the case of `Cc1cc(=O)n2nc(N3CCCC(C(=O)NCc4ccccc4C)C3)sc2n1` (stereo not drawn), the “lipid storage change, negative = inhibition” value is reported as -13.4% (inactive) and the cell number change is reported as 0.288%. In the case of `COc1ccccc1/C=C/C1(C(=O)NC2CCCC2)CC(=O)N1c1ccc(F)cc1` (stereo not drawn), the “lipid storage change, negative = inhibition” value is reported as -14.5% (inactive) and the cell number change is reported as -14.3%. For `O=C(O)c1ccccc1C(=O)N1CC=C(c2ccccc2)CC1`, the “lipid storage change, negative = inhibition” value was -0.597% (inactive) and the cell number change was 1.73%. In the case of `S=C(NCCc1ccccc1)N1CCn2cccc2C1c1ccncc1` (stereo not drawn), the Potency is reported as 7.31 µM (active) and the cell number change is reported as 15.3%. With `Cc1cc(=O)n2[nH]nnc2n1` the “outcome” value was “inactive” and the cell number change was -0.264%. With `CCOC(=O)COc1ccc(S(=O)(=O)NCc2ccncc2)cc1` the “lipid storage change, negative = inhibition” value was -23.8% (inactive). In the case of `O=C(Nc1nnc(C2CC2)s1)c1cccc(S(=O)(=O)N2CC(c3ccccc3)CC2=O)c1` (stereo not drawn), the lipid storage change, negative = inhibition is reported as 14.3% [at 9.22 µM] (inactive). In the case of `O=C(C/C=N/OCc1ccc(Cl)cc1Cl)c1ccc(Cl)cc1`, the “lipid storage change, negative = inhibition” value is reported as -12% (inactive) and the cell number change is reported as 4.16%. With `c1ccc(N2CCN(CCc3nnc4n3CCCCC4)CC2)cc1` the “lipid storage change, negative = inhibition” value was -2.85% (inactive) and the cell number change was 1.29%. In the case of `Cc1ccc(S(=O)(=O)N2CC(=O)Nc3ccccc32)c(C)c1NS(C)(=O)=O`, the “outcome” value is reported as “inactive” and the cell number change is reported as -8.89%. In the case of `CCc1ccc(NC(=O)CN(N=Nc2nonc2C)c2nonc2C)cc1`, the “lipid storage change, negative = inhibition” value is reported as 0.106% (inactive). For `Cc1cc(NC(=O)COC(=O)CSc2nc3cc(Cl)ccc3n2Cc2ccccc2)no1`, the “lipid storage change, negative = inhibition” value was 10.6% (inactive) and the cell number change was -15.1%. In the case of `COc1ccccc1N1CCN(CC(C)N(C(=O)C2CCCCC2)c2ccccn2)CC1` (stereo not drawn), the “outcome” value is reported as “inactive” and the cell number change is reported as 9.42%. In the case of `O=C(CN1CC(c2ccccc2)CC1=O)OCc1cccc(Br)c1` (stereo not drawn), the “lipid storage change, negative = inhibition” value is reported as -6% (inactive) and the cell number change is reported as 15.3%. With `Cc1cc(C(=O)N/N=C/c2ccc(Cl)c([N+](=O)[O-])c2)c(C)n1-c1ccc(F)cc1` the “lipid storage change, negative = inhibition” value was 14.7% (inactive) and the cell number change was -1.33%. In the case of `O=C(NC1CCCCCC1)C1CCN(S(=O)(=O)c2ccc(F)cc2)CC1`, the “lipid storage change, negative = inhibition” value is reported as 9.96% (inactive) and the cell number change is reported as -1.11%. With `Cc1cc(C)cc(N(CC(=O)NC2CCCC2)C(=O)c2csnn2)c1` the “outcome” value was “inactive” and the cell number change was 20%. For `CCCN(CC(=O)Nc1ccccc1OC)C(=O)C1CCCC1`, the Potency was 3.66 µM (active). With `COc1ccc(NC(=O)N2CCCC(CCC(=O)N(C)CCc3ccccn3)C2)cc1` (stereo not drawn) the “outcome” value was “inactive” and the cell number change was -4.81%. With `CCN(CC)S(=O)(=O)c1ccc(N2CCCC2)c(NS(=O)(=O)c2ccc(OC)cc2)c1` the “outcome” value was “inactive” and the cell number change was 10.1%. For `O=C1C(=Cc2cccs2)C(=O)c2ccccc21`, the Potency was 18.4 µM (active) and the cell number change was -7.62%. For `COc1cccc(/C=N/NC(=O)c2nc(-c3ccccc3)cc(-c3ccccc3)n2)c1`, the Potency was 20.6 µM (active) and the cell number change was -10.5%. In the case of `COc1ccc2c(c1)c(C(=O)N/N=C/c1ccc(Br)cc1)c(C)n2C`, the “outcome” value is reported as “inactive” and the cell number change is reported as 12%.
Potency is the fitted concentration of half-maximal effect.
